From PubChem BioAssay (EPA / NIEHS) come the findings set out here.

Structures are written as SMILES. Calls of active or inactive are those of the source. The calls were made as follows: active = hit-call score of the fitted dose curve at least 0.9, where 1 is the maximum; inactive = score below 0.9.

The nature of the assay: APR_HepG2_StressKinase_72hr: Apredica 72-hour HepG2 Assay for Stress Kinase (AID 2282921). To be noted: HepG2 stress kinase (phospho-c-Jun) imaging, actives raise or lower the signal. On the procedure: APR_HepG2_72hr is a cell-based, multiplexed-readout assay that uses HepG2, a human liver cell line, with measurements taken at 72 hours after chemical dosing in a 384-well plate.APR_HepG2_StressKinase_72hr is one of 10 assay component(s) measured or calculated from the APR_HepG2_72hr assay. It is designed to make measurements of enzyme activity, a form of enzyme reporter, as detected with fluorescence intensity signals by HCS Fluorescent Imaging technology.Data from the assay component APR_HepG2_StressKinase_72hr was analyzed into 1 assay endpoint. This assay endpoint, APR_HepG2_StressKinase_72hr, was analyzed with bidirectional fitting relative to DMSO as the negative control and baseline of activity. Using a type of enzyme reporter, measures of protein for gain or loss-of-signal activity can be used to understand the signaling at the pathway-level as they relate to the gene . Furthermore, this assay endpoint can be referred to as a primary readout, because this assay has produced multiple assay endpoints where this one serves a signaling function. To generalize the intended target to other relatable targets, this assay endpoint is annotated to the cell cycle intended target family, where the subfamily is stress response.
Cells were treated with dimethyl sulfoxide (DMSO) as a solvent control at a final concentration of 0.5% v/v or with compounds in DMSO with a resulting final DMSO concentration of 0.5% v/v. Compound treatment was done at concentrations of 0.39, 0.78, 1.56, 3.12, 6.24, 12.5, 25, 50, 100, and 200 uM in duplicate on each plate. Cells were treated with compounds for 1, 24, or 72 hr. Carbonyl […] m-chloro-phenylhydrazone (CCCP) and taxol were used as positive controls for mitochondrial function and cytoskeletal stability, respectively; DMSO served as the negative control for this experiment. Cells were fixed by the direct addition of 50 uL formaldehyde in Hank's Balanced Salt Solution (HBSS) to a final concentration of 3.7%. After incubation in the fixation medium for 30 min at room temperature (293-298 K), cells were rinsed twice with HBSS and treated with cell permeabilization buffer (16 uL of 0.5% Triton X-100) for 10 min at room temperature (293-298 K) before labeling. For mitochondrial membrane potential and mitochondrial measurements, pre-fixed cells were incubated with 50 uL of MitoTracker Red CMXRos (Invitrogen) at a concentration of 250 nM for 30 min before fixation. In the remaining cases, post-fixed cells were labeled by incubation with a multiplexed mixture of primary antibodies in HBSS for 60 min at room temperature (293-298 K) to detect immunoreactivity of c-Jun (1:500), phospho-histone H3 (1:100), phospho-histone H2A.x (1:200), p53 (1:400), alpha-tubulin (1:200) and Hoechst 33342 (2 ug/mL). Cells were labeled for multiplexed imaging on two separate plates: a) Hoechst 33342, MitoTracker Red, phospho-histone H3, and alpha-tubulin, and b) Hoechst 33342, phospho-histone H2A.x, and c-Jun. A final rinse with HBSS (50 uL) was performed before analysis. The primary and secondary antibodies for the proteins were phospho-histone H3 (rabbit anti-phospho-histone H3 and FITC-donkey anti-rabbit IgG), phospho-histone H2A.x (mouse anti-phospho-histone H2A.x and FITC-donkey anti-mouse IgG), c-Jun (rabbit anti-phospho-c-Jun and Cy3-donkey anti-rabbit IgG), p53 (sheep anti-p53 and Cy5-donkey anti-sheep IgG), alpha-tubulin (mouse anti-alpha-tubulin and Cy5-donkey anti-mouse IgG). These antibodies are available as the CellCiphr HepG2 assay kit (Millipore).Digital images of each well were captured using a Cellomics ArrayScan VTI (Thermo Scientific Cellomics) (0.8 NA objective, 0.63x optical coupler, and XF-93 filter set) at 20x magnification. The images were acquired using the autofocus feature of the ArrayScan instrument, which entails the following steps. First, the camera focuses on channel 1 (Hoechst 33342), where nuclei are identified. Second, a Z offset of 1 um is used for capturing mitochondria (MitoTracker Red). […]
In the case of `Cc1cc(C)nc(Nc2ccccc2)n1`, the outcome was inactive. For `Cc1c(COC(=O)[C@@H]2[C@H](/C=C(\Cl)C(F)(F)F)C2(C)C)cccc1-c1ccccc1`, the outcome was inactive. Take `Clc1cccc(C(Cl)(Cl)Cl)n1`: the result was inactive. For `CCNC(=O)NC(=O)C(C#N)=NOC`, the call was inactive.

With `CCOc1cc(C(C)(C)C)ccc1C1COC(c2c(F)cccc2F)=N1` (stereo not given), the outcome was inactive.

Turning to `CC1(C)CCC(=Cc2ccc(Cl)cc2)C1(O)Cn1cncn1` (stereo not given), the compound was called inactive. In the case of `CC1(C)C(C=C(Cl)Cl)C1C(=O)OC(C#N)c1cccc(Oc2ccccc2)c1` (stereo not given), the outcome was inactive. On the same count and under the same terms, with `C=C(C)CN(CC)c1c([N+](=O)[O-])cc(C(F)(F)F)cc1[N+](=O)[O-]` the entry was “inactive”. Turning to `CN=C=S`, the result was inactive. Still for that read-out and setting: under `Cc1nc(N(C)C)nc(OC(=O)N(C)C)c1C` stands “inactive”; under `N#Cc1c(Cl)cccc1Cl`, “inactive”. Consider `O=c1n(Cl)c(=O)n(Cl)c(=O)n1Cl`, for which the outcome was inactive. On the same count and under the same terms, under `COCc1cnc(C2=NC(C)(C(C)C)C(=O)N2)c(C(=O)O)c1` (stereo not given) stands “inactive”; under `CC(C)(C)C(=O)C(Oc1ccc(Cl)cc1)n1cncn1` (stereo not given), “inactive”; under `CCOP(=O)(OCC)Oc1nc(Cl)c(Cl)cc1Cl`, “inactive”.

Take `CC(C)N1C(=O)N(c2ccccc2)CSC1=NC(C)(C)C`: the compound was called inactive. Take `COCC(=O)N(c1c(C)cccc1C)C(C)C(=O)OC` (stereo not given): the outcome was inactive. For the compound `COP(=S)(OC)SCn1nnc2ccccc2c1=O`, the compound was called inactive. Same read-out and setting: under `CCC(C)n1c(=O)[nH]c(C)c(Br)c1=O` (stereo not given) stands “inactive”; under `CS(=O)(=O)c1ccc(C(=O)C2C(=O)CCCC2=O)c([N+](=O)[O-])c1`, “inactive”. Same read-out and setting: with `Nc1c(Cl)c(F)nc(OCC(=O)O)c1Cl` the entry was “inactive”. `CC(C)=CC1C(C(=O)OCc2coc(Cc3ccccc3)c2)C1(C)C` (stereo not given): the result was inactive. Turning to `Clc1nc(Cl)nc(Nc2ccccc2Cl)n1`, the compound was classed as inactive. Consider `CCCC(=NOCC)C1=C(O)CC(CC(C)SCC)CC1=O` (stereo not given), for which the call was inactive.

For `CCOP(=S)(OCC)Oc1nc(Cl)n(C(C)C)n1`, the call was inactive. Turning to `CCOc1nc(F)cc2nc(S(=O)(=O)Nc3c(Cl)cccc3Cl)nn12`, the outcome was inactive. Take `CCCCOCN(C(=O)CCl)c1c(CC)cccc1CC`: the half-maximal activity concentration (AC50) is 13.2 µM (active). Take `CCSC(=O)N1CCCCCC1`: the result was inactive. Still for that read-out and setting: with `OC(c1ccc(Cl)cc1)(c1ccc(Cl)cc1)C(Cl)(Cl)Cl` the entry was “inactive”; with `CC(C)NC(=O)N1CC(=O)N(c2cc(Cl)cc(Cl)c2)C1=O`, “inactive”; with `COC(=O)NC(=S)Nc1ccccc1NC(=S)NC(=O)OC`, “inactive”.

Turning to `Cc1ccc(N=CN(C)C=Nc2ccc(C)cc2C)c(C)c1`, the call was inactive. The same measure, in the same setting: under `COCC(C)N(C(=O)CCl)c1c(C)csc1C` (stereo not given) stands “inactive”; under `Nc1c(Cl)c(Cl)nc(C(=O)O)c1Cl`, “inactive”; under `Nc1cnn(-c2ccccc2)c(=O)c1Cl`, “inactive”. The same measure, in the same setting: under `COC(=O)NS(=O)(=O)c1ccc(N)cc1` stands “inactive”; under `CO/N=C(/C1=NOCCO1)c1ccccc1Oc1ncnc(Oc2ccccc2Cl)c1F`, “inactive”. Same read-out and setting: under `COc1cc(OC)nc(NC(=O)NS(=O)(=O)c2ncccc2OCC(F)(F)F)n1` stands “inactive”; under `N#Cc1c[nH]cc1-c1cccc2c1OC(F)(F)O2`, “inactive”. For the compound `CCNP(=S)(OC)O/C(C)=C/C(=O)OC(C)C` (stereo not given), the result was inactive.
